An excerpt weighted towards active compounds, which were near 7% of everything screened.
D3 antag: blocks the human D3 dopamine receptor; P35462; D3R cells, DiscoveRx beta-arrestin luminescence, antagonist mode; active compounds read low; max response, negative = inhibition, %; 360,000 tested, 2.5% active; AID 652054; in the data active = max response below about -50%; inconclusive = no clear call, values can overlap the other calls
Target sequence (P35462 whole entry, looked up): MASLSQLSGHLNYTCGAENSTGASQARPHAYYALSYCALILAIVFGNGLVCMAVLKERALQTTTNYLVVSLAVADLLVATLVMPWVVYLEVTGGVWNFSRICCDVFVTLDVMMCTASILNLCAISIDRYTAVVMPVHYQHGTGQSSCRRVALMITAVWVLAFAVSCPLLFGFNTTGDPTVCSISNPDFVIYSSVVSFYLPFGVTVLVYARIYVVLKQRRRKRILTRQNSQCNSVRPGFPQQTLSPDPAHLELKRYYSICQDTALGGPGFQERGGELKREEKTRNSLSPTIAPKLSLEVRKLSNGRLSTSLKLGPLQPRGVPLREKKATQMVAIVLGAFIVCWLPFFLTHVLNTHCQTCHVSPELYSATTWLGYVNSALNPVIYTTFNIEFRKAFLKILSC
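Cells expressing the human receptor were seeded at 1500 cells/well, incubated overnight at 37 degrees C in 5% CO2, then exposed to library compounds with dopamine controls for 90 minutes at 37 degrees C before luminescent detection.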
IL1B secr inh: inflammasome signaling inhibition, IL-1 beta readout. THP-1 LPS/ATP IL-1B secretion, AlphaLISA, 16 h; active compounds read low. 360,000 tested, 4.7% active. activity change, % at 57.5 µM; in the data active = activity change below about -50%; inconclusive = mostly about -30% to -49%
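Secreted IL-1B measured by AlphaLISA bead assay after 16 h compound exposure of THP-1 cells; compounds (final up to 57.5 uM) added 1 h before LPS (250 ng/mL) and ATP (1.25 mM) stimulation; lower signal means less secretion.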
S2 tox: reduces viability in counter-screen for ATXN expression inhibitors | AID 651635 | Potency, µM (top dose mostly 56.7 µM), hits mostly cytotoxic | 400,000 tested, 0.49% active | S2 cells (HEK-293 line with an ATXN2-luciferase reporter) viability, CellTiter-Fluor protease fluorescence, 24 h; also: nearly all actives have a fitted effect of over 40% in size
D3 ag: activates the human D3 dopamine receptor; D3R DiscoveRx beta-arrestin cells, luminescence, 90 min; max activation, %; 410,000 tested, 0.58% active; in the data active = max activation above about 30%
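Agonist mode: compounds and dopamine controls were applied to plated cells for 90 min at 37 degrees C after an overnight attachment at 1500 cells/well. Luminescent read-out followed 30 - 60 minutes at room temperature with DiscoveRx detection reagent.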
Integrin act MD: integrin-mediated muscular dystrophy alleviation activation; alpha7betagal myoblasts, beta-gal FDG fluorescence, 48 h; Potency, µM (titrated, usually from 38.3 µM), actives largely listed as activators; 350,000 tested, 0.064% active; also: nearly all actives have a fitted effect of over 60% in size
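alpha7betagal+/- myoblasts (passage 13, 250/well) treated 48 h at 37C with compounds at 1:260 dilution of DMSO stock. Lysed, then beta-galactosidase activity read as FDG fluorescence (ex 480/em 540) after 30 min, with pre-read for autofluorescence.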
ATXN2 expr inh: ATXN2 expression inhibition; HEK-293 ATXN2-luciferase reporter, luminescence, 24 h; 360,000 tested, 0.72% active; AID 1745845; Potency, µM (titrated, usually from 57 µM), usual class: inhibitors; also: nearly all actives have a fitted effect of over 55% in size
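qHTS (up to 57 uM final) was run with 24 h compound exposure of reporter cells at 37 °C. Each well was multiplexed: SteadyGlo luminescence measured ATXN2-luciferase expression after a fluorogenic Gly-Phe-AFC viability readout (25 uM final).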
Each line names hits and unclear results; the compound was inactive in the other large screens; ! = a repeat was not active. Unless noted, calls follow the shape of the dose curve; as a rule, active = well fitted curve in the direction sought with a large enough effect; inconclusive = small, poorly fitted or top-dose-only effect, or another doubt; inactive = no such curve, though single readings can be large; an effect the other way counts as inactive or inconclusive.

COc1ccc(-c2oc(=O)c3cc(OC)c(OC)cc3c2-c2ccc3c(c2)OCO3)cc1	none
C/C(=N\Nc1ccc(S(N)(=O)=O)cc1[N+](=O)[O-])c1ccco1	none
Cc1ccc(CNCCCSc2nc(C)cc(C)n2)cc1	D3 antag -92, IL1B secr inh inconclusive
CN1CCN(C(=O)c2cc3sccc3n2CC(=O)c2ccccc2)CC1	D3 antag -62, S2 tox inconclusive
OC(COc1cccc2ccccc12)CN1CCN(c2cccc(Cl)c2)CC1 (centres undefined)	S2 tox inconclusive, D3 ag 45 (no result: ATXN2 expr inh)
Cc1cccc(NC(=O)COc2ccc(-c3nn(C)c(=O)c4ccccc34)cc2)c1	IL1B secr inh -52.1, S2 tox inconclusive, ATXN2 expr inh inconclusive
N=c1sccn1CC(=O)NC(c1ccccc1)c1ccccc1	IL1B secr inh -52
CCOc1ccc(-c2nnn(CC(=O)NCc3ccc(C)cc3)n2)cc1	none
Cc1ccc2nc(N(CCCN(C)C)C(=O)c3cc(-c4cccs4)nc4ccccc34)sc2c1	IL1B secr inh inconclusive, S2 tox 32µM, ATXN2 expr inh inconclusive
COc1ccccc1Nc1c2c(nc3ccc(NC(=O)c4ccccc4F)cc13)CCCC2	none (no result: D3 antag, IL1B secr inh, S2 tox, Integrin act MD, ATXN2 expr inh)
O=C(Cn1nnc(-c2ccc(CN3CCOCC3)cc2)n1)Nc1nc(-c2ccccc2)cs1	D3 antag inconclusive
Cc1ccc(N(C(=O)Cc2cccs2)C(C(=O)NC2CCCCC2)c2ccccn2)cc1C (centres undefined)	IL1B secr inh -59, S2 tox 28µM
O=C(CCN1CCN(c2ccccc2)CC1)NNC(=S)Nc1ccccc1Cl	D3 antag inconclusive
CCOC(=O)c1nnc(-c2ccccc2)nc1Sc1ccccc1Cl	IL1B secr inh -116, S2 tox inconclusive, ATXN2 expr inh inconclusive
O=C(NC1CCN(S(=O)(=O)c2ccccc2F)CC1)c1ccco1	none
CCCCNc1c(-c2ccc(OC)c(SC3CCCCC3)c2)nc2cc(C)ccn12	IL1B secr inh -86.4, S2 tox inconclusive, ATXN2 expr inh inconclusive
COc1ccccc1-n1cnc2cc(NCc3ccccc3O)ccc21	none
CC(=O)N1CCc2cc(Br)cc(S(=O)(=O)NCCCN3CCCC(C)C3)c21 (centres undefined)	D3 antag -60
Oc1cccc(C2c3[nH]c4ccccc4c3CCN2Cc2ccc3c(c2)CCO3)c1 (centres undefined)	IL1B secr inh -93
O=C(Nc1ccc(C(=O)NCCCN2CCN(c3ccc(F)cc3)CC2)cc1)C1=CSCCO1	D3 antag -92.4 (no result: S2 tox)
CCOc1ccc(CCN2C(=S)N([C@@H](Cc3ccc(O)cc3)CN3CCC[C@@H]3CN3C(=S)NC[C@@H]3CC(C)C)C[C@@H]2CC(C)C)cc1	D3 antag inconclusive, IL1B secr inh -59.0, S2 tox inconclusive, ATXN2 expr inh inconclusive (no result: Integrin act MD)
Cc1cccc(C)c1NC(=O)C[N+](C)(C)CC(O)COc1cccc2ccccc12 (centres undefined)	D3 antag -52.1, IL1B secr inh inconclusive
CCCCSc1nnc2nc(C)cc(C)n12	D3 antag -57.6
O=C(Nc1nc2n(n1)C(c1ccccc1)CC(c1ccc(Cl)cc1)N2)c1ccco1 (centres undefined)	IL1B secr inh -58.5
CCOc1ccc(CN(C)CC(O)COC(c2ccc(OC)cc2)c2ccc(OC)cc2)cc1 (centres undefined)	IL1B secr inh -58.7
O=C1c2cccc3c([N+](=O)[O-])ccc(c23)C(=O)N1c1ccccn1	D3 antag -99.8, IL1B secr inh -114.1, ATXN2 expr inh 14.1µM (no result: S2 tox)
COc1ccc(CNC(=O)CN(C)S(=O)(=O)c2ccc3c(c2)OCCO3)cc1OC	none
Cc1ccc2c(c1)C(=O)C(=O)N2Cc1ccc(F)cc1	D3 antag inconclusive, S2 tox inconclusive
CCOCCc1nnc(NC(=O)Cc2ccccc2)s1	none
CCOC(=O)/C(=C\c1ccc(Cl)cc1)c1nc2sc(C)c(C)c2c(=O)[nH]1	D3 antag -63, IL1B secr inh -100, ATXN2 expr inh inconclusive (no result: S2 tox)
COC(=O)c1ccc(NC(=O)C(=O)c2c[nH]c3ccccc23)cc1	none (no result: ATXN2 expr inh)
CC(Oc1ccccc1)C(=O)Nc1ccc(F)c(S(=O)(=O)N2CCOCC2)c1 (centres undefined)	none
NC(=NCCCCCCN=C(N)/N=C(\N)Nc1ccc(Cl)cc1)/N=C(\N)Nc1ccc(Cl)cc1	D3 antag -51!, IL1B secr inh -100!, S2 tox 32µM!, ATXN2 expr inh 20µM! (no result: Integrin act MD)
CCn1ncc(Br)c1C(=O)Nc1ccc(F)c([N+](=O)[O-])c1	IL1B secr inh -97.4
Cc1cc(NO)c(C(C)C)cc1N=O	IL1B secr inh -85
Cc1ccc2c(C)nc(Nc3nc(CSc4nc5ccccc5[nH]4)cc(=O)[nH]3)nc2c1	IL1B secr inh -86, S2 tox inconclusive
O=S(Cc1ccc(Cl)cc1)c1ccccc1 (centres undefined)	D3 ag 66
C[C@H](CO)N1C[C@H](C)[C@@H](CN(C)S(C)(=O)=O)Oc2ccc(NC(=O)C3CC3)cc2C1=O	none
Brc1ccc(OCc2nnnn2-c2ccccc2)cc1	IL1B secr inh -69.3 (no result: S2 tox)
Brc1ccccc1-c1nnc2sc(Cc3ccccc3)nn12	IL1B secr inh -56
COc1ccc(-c2cc(-c3ccccc3)nc3c2COc2ccccc2-3)cc1	none (no result: D3 antag, IL1B secr inh, Integrin act MD)
COc1cc(O)c(C(CCN2CCCCC2)c2ccc(N(C)C)cc2)c(OC)c1 (centres undefined)	IL1B secr inh inconclusive
O=[N+]([O-])c1ccc(N/N=C/c2cccnc2)cc1	none
CCN(CC)CC(=O)Nc1ccc(-c2nc3cc(NC(=O)CN(CC)CC)ccc3o2)cc1	none
CCOC(=O)/C(=C/C1=CC(=C/N(C)C)/C(=O)O1)C(C)=O	D3 ag 30 (no result: IL1B secr inh)
O=C(Nc1c(F)cccc1F)c1ccc2c(c1)CCN2S(=O)(=O)c1ccccc1	IL1B secr inh -66.7
C=CCSc1nc2ccccc2n1C(=O)/C=C/c1ccc(OC)c(OC)c1	IL1B secr inh -101.8, S2 tox 10µM, ATXN2 expr inh 14.1µM
Cc1cc(NC(=O)CCC(=O)N(c2cccnc2)C(C(=O)NC2CCCC2)c2ccccc2F)no1 (centres undefined)	none
CC(=O)N1N=C(c2ccco2)CC1c1ccco1 (centres undefined)	S2 tox inconclusive
CNC(=O)Nc1ccc(S(N)(=O)=O)cc1	Integrin act MD inconclusive
O=C(NCC(=O)N1CCN(c2ccccc2O)CC1)c1ccc2c(c1)OCO2	IL1B secr inh inconclusive
COc1cc(NC(=O)CSc2nc3ccccc3cc2Cc2ccccc2)cc(OC)c1	none
Cc1ccc(C(=O)N2CCN(c3ccc(NC(=O)c4cccnc4Cl)cc3)CC2)cc1	none
Cc1ccc(C(=O)Nc2ccccc2[N+](=O)[O-])cc1S(=O)(=O)N1CCOCC1	IL1B secr inh -63.6, S2 tox inconclusive
COc1ccc(/C=C/C(=O)N2CC(C)OC(C)C2)cc1OC (centres undefined)	none (no result: ATXN2 expr inh)
COc1ccc(NC(=O)CCOc2ccccc2C)cc1S(=O)(=O)N1CCCCC1	IL1B secr inh -60, ATXN2 expr inh inconclusive

Source: PubChem BioAssay (National Center for Advancing Translational Sciences (NCATS))
